# Compound activity deposited in PubChem BioAssay by National Center for Advancing Translational Sciences (NCATS).
# Sfp PPTase inh = inhibitors of Bacillus subtilis Sfp phosphopantetheinyl transferase | Q9F4F7 | Biochemical Sfp PPTase activity, qHTS | Potency, µM, without a hit: largest response in the series, negative = inhibition, hits mostly inhibitors | 310,000 tested, 3.5% active;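 further: the enzyme is Sfp with the accession as filed and its product quenches rhodamine fluorescence; 0% = enzyme reaction without inhibitor and -100% = no enzyme wells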
#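 With Hepes-Na pH 7.6 buffer containing 10 mM MgCl2, Sfp (15 nM) modified BHQ-2-YbbR (12.5 uM) using rhodamine-CoA (5 uM). Two reads 30 minutes apart at 525/598 nm yielded each well's rate.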
# ALOX12 inh = inhibitors of human 12S-lipoxygenase ALOX12. P18054. purified 12hLO, xylenol orange hydroperoxide absorbance. Potency, µM (series often up to 108 µM), for the others: at the highest dose activity change, negative = inhibition, actives largely listed as inhibitors. 580,000 tested, 1.1% active
# Target sequence (P18054 whole entry, looked up): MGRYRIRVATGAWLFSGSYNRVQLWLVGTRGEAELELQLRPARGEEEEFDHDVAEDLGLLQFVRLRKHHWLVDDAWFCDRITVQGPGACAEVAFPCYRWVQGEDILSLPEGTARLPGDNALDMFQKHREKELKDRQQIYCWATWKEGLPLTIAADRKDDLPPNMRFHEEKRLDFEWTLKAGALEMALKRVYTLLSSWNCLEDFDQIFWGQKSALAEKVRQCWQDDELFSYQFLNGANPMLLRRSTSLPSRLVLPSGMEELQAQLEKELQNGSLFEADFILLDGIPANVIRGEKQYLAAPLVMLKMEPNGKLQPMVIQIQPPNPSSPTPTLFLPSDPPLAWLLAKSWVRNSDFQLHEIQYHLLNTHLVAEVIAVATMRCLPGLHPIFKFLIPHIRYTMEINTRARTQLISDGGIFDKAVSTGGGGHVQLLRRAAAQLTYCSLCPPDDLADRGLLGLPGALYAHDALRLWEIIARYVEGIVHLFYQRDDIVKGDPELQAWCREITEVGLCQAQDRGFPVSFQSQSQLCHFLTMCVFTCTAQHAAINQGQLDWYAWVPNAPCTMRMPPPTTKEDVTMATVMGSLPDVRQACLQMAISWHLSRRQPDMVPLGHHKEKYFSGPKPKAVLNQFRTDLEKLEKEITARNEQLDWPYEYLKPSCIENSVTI
#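 Purified human 12hLO (150 nM final) in 25 mM Hepes, 0.01% Triton X-100, pH 7.0 was preincubated 15 min at room temperature with compound. Then 40 uM arachidonic acid was added, 30 min. Hydroperoxide was read by Fe-XO absorbance ratio 573/405 nm.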
# VDR inhibitor = vitamin D3 receptor (human) inhibition; P11473; VDR-SRC2-3 peptide fluorescence polarization, 2 h; Potency, µM, for the others: max response, negative = inhibition, usual class: inhibitors; 400,000 tested, 0.93% active; AID 504847
#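 Inhibition of the VDR/SRC2-3 peptide interaction is quantified by fluorescence polarization. Compounds (23 nl, pintool) incubate with the reagents for 2 hours at ambient room temperature.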
# PLK1 PBD inh = inhibitors of human PLK1 polo-box domain binding | Plk1 PBD binding of FITC phosphopeptide, fluorescence polarization | 360,000 tested, 2.8% active | Potency, µM, for the others: max response, negative = inhibition, actives largely listed as inhibitors | P53350; further: series mostly up to about 57 µM; nearly all actives have a fitted effect of over 65% in size
# Numbers without * were called inactive; i = inactive; ? = inconclusive; nt = no result given; [ ] = another dose, or the depositor's remark. Shown are actives, neighbours in structure and some others; about 4.2% of the full set was active somewhere. The call rests on the fitted dose curve; in most records, active means well fitted curve in the direction sought with a large enough effect; inconclusive means small, poorly fitted or top-dose-only effect, or another doubt; inactive means no such curve, though single readings can be large; an effect the other way counts as inactive or inconclusive. Unless noted, on the % scale 0 is the no-effect control and ±100 the full control effect; potency means the concentration at half of the fitted maximal effect.
SMILES,Sfp PPTase inh,ALOX12 inh,VDR inhibitor,PLK1 PBD inh
COc1ccc(S(=O)(=O)N2CCN(c3ccc(Cl)c(Cl)c3)CC2)c2ccccc12,nt,-9%,7%,nt
O=C(CSc1ccccn1)Nc1nonc1[N+](=O)[O-],45µM*,-5%,-6%,?
CCOc1ccccc1C1C(C#N)=C(N)SC(N)=C1C#N,45µM*,?,?,-12%
Cc1ccccc1/C=C/C(=O)c1cccc([N+](=O)[O-])c1,nt,-40%,nt,nt
CN1CCN(c2cc(-c3ccoc3)ncn2)CC1,?,11µM*,?,nt
O=C1c2cccc3cccc(c23)C(=O)N1CCN1CCN(CC(O)COc2ccc3ccccc3c2)CC1 (configuration not stated),25µM*,-20%,-6%,-5%
N#Cc1c(Nc2ccccc2)sc(C(=O)c2ccc(F)cc2)c1N,-15%,-9%,-25%,-1%
Cc1cccc(NC(=O)c2ccc(OCc3c(C)noc3C)cc2)c1C,nt,145%,2%,-3%
CCC(C)(C)n1nnnc1C(c1cc2cc(C)ccc2[nH]c1=O)N1CCCc2ccccc21 (configuration not stated),20µM*,?,7%,-25%
O=C1OC2(CCCCC2)OC(=O)C1=CNc1ccc2c(c1)OCO2,1%,-17%,1%,-4%
Cc1noc(C)c1COc1ccc(C(=O)N[C@@H]2CN(C(=O)Nc3ccc(F)cc3)CCC[C@H]2O)cc1,nt,-13%,nt,nt
CCc1ccc2[nH]c(=O)c(C(c3nnnn3CC3CCCO3)N3CCN4CCCC4C3)cc2c1 (configuration not stated),35µM*,-17%,-1%,-8%
CCSS(=O)(=O)c1cccc2cccnc12,20µM*,?,16µM*,2.7µM*
CCOC(=O)c1sc(NNC(=O)c2ccc(F)cc2)nc1C,6%,0%,3%,-3%
S=C(Nc1ccc(Cl)cc1)N(CCCN1CCOCC1)Cc1cccs1,4%,0%,-5%,-4%
O=C(NCc1cccc(Cl)c1)c1cnc(N2CCOCC2)c2ccccc12,nt,-3%,-1%,nt
Cc1ccc2nc(/N=C(\N)NC(=O)NC3CCCCC3)nc(C)c2c1,45µM*,149%,15%,11%
O=C1CC2(CCN(C(=O)C3CCCCC3)C2)Nc2ccccc2N1 (configuration not stated),nt,5%[6.33 µM],nt,nt
Cc1ccc(/C=N/n2cnc3sc(C)c(C)c3c2=O)o1,8%,-6%,?,21µM*
CC(C)(SC(=S)N1CCCCCC1)C(=O)O,79µM*,1%,-6%,?
NC(=O)C1(N2CCCCC2)CCN(C(=O)c2ccc(-n3cnnn3)cc2)CC1,-1%,-17%,-12%,27µM*
CN(C)CCCNc1nc(-c2ccccc2)c2c(c1C#N)CC(C)(C)OC2,3%,0%,-12%,24µM*
COc1ccc2c(c1)Cc1sc(NC(=O)c3cccc(Cl)c3)nc1-2,nt,0%,-28%,nt
CN1N=C(C(C)(C)C)CC1=O,8%,0%,5%,-10%
Cc1cc(F)ccc1NC(=O)c1cc(-c2ccc[nH]2)n[nH]1,nt,18µM*,nt,nt
SMILES,Sfp PPTase inh,ALOX12 inh,VDR inhibitor,PLK1 PBD inh
CCc1nnc(SCC(=O)Nc2nnc(C)s2)n1CC1CCCO1 (configuration not stated),12%,0%,-1%,0%
O=c1c2cn[nH]c2[nH]c(=S)n1-c1ccccc1,14µM*,6.3µM*,0%,-13%
CC(C)=CC(=O)Nc1ccc(S(=O)(=O)Nc2onc(C)c2C)cc1,-1%,?,-10%,-7%
CC(Sc1nc2ccccc2s1)C(=O)NCc1ccc2c(c1)OCO2 (configuration not stated),-4%,14%,-21%,-13%
COc1ccc([C@@H]2C[C@H](c3ccccc3)Oc3cc(C)cc(C)c32)cc1,21%,1.1µM*,-12%,5%
COc1cc(/C=C/C(=O)OCC(=O)Nc2ccc(NC(C)=O)cc2)cc(S(=O)(=O)N2CCc3ccccc32)c1OC,9%,-5%,18%,9%
COc1ccc(CC(=O)n2[nH]c(=O)ccc2=O)cc1OC,3.5µM*,11%,45µM*,6.7µM*
CC1(C)CC(CCN2CCCCC2)(c2cccc(C(F)(F)F)c2)CCO1 (configuration not stated),nt,1.8µM*,nt,nt
COC(=O)c1ccc(/C=C2\SC(=S)N(CCCC(=O)N3CCOCC3)C2=O)cc1,nt,-24%,10%,3%
CCOC(=O)C(C(=O)OCC)C(Nc1cccc(C)c1)c1ccccc1 (configuration not stated),nt,-8%,nt,nt
Cc1cccc(NC(=O)c2c(NC(=O)c3ccccc3)sc3c2CCCC3)c1,nt,?,79µM*,nt
O=C(NCc1ccco1)c1cccc(S(=O)(=O)N2CCc3ccccc32)c1,19%,-4%,-3%,-13%
COC(=O)c1ccc(Cl)cc1NC(=O)N(Cc1ccc(OC)cc1)C1CCN(C(C)=O)CC1,nt,2%,11%,nt
O=C(CNc1cc(S(=O)(=O)N2CCCCC2)ccc1N1CCCCC1)Nc1ccc(F)cc1,nt,10µM*,nt,nt
CCn1c(SCc2nc3ccccc3c(=O)[nH]2)nc2ccccc21,1%,?,2%,-12%
Cc1ccc(C)c(C(=O)CSc2n[nH]c(C(C)C)n2)c1,-7%,11%,4%,?
CCc1cccc(NC(=O)c2nccnc2N)c1,nt,4%,nt,nt
CCOC(=O)C1=C(C)OC(N)=C(C#N)C1c1ccc(C(F)(F)F)cc1 (configuration not stated),nt,16µM*,nt,nt
Cc1cc(C)c2cc(C)c(SCC(=O)NCc3ccco3)nc2c1,4%,-18%,38%,-19%
Cc1ccc(N2C(S)=C(C#N)C(=O)NC2c2ccco2)cc1 (configuration not stated),-87%,?,40µM*,-28%
COC(=O)/C(C#N)=C/c1ccc(-c2ccc(S(N)(=O)=O)cc2)o1,-3%,-11%,3%,-6%
COCCN1C(=O)CO[C@H]2CN(c3ncccn3)C[C@H]21,nt,50µM*,nt,nt
COc1cc(-c2nn3c(C4CCCCC4)nnc3s2)cc(OC)c1OC,?,25µM*,4%,?
O=[N+]([O-])c1ccc(O)c(CNCc2ccccc2)c1,nt,4%,3%,1%
CCOC(=O)CSc1nc(C2CC2)nc2ccccc12,89µM*,-13%,2%,-6%
SMILES,Sfp PPTase inh,ALOX12 inh,VDR inhibitor,PLK1 PBD inh
S=c1[nH]nc(Cn2nnc3ccccc32)n1-c1ccc(Cl)cc1,-10%,-1%,1%,4%
COc1ccc(-c2cccc(COc3cnc4c(ccn4CC(=O)O)c3)c2)c(C)c1,nt,45µM*,nt,nt
CC(C)NC(=O)C1=NOC2CN([S+](C)(=O)[O-])CC12 (configuration not stated),nt,-1%[12.5 µM],nt,nt
Cc1cc(C)nc(SCC(=O)c2ccc(O)cc2O)n1,45µM*,-8%,-1%,-2%
CC(C)(C)c1ccc(-n2ncc3c2CCCC3NC(=O)CCC2=NNC(=O)CC2)cc1 (configuration not stated),nt,-1%,nt,-9%
Cc1cc(C)c2[nH]c(=O)c(C(c3nnnn3CC3CCCO3)N3CCC(C)CC3)cc2c1 (configuration not stated),-21%,?,-12%,-16%
O=C(O)c1ccc(Cl)c(NC(=S)NC(=O)c2ccccc2[N+](=O)[O-])c1,50µM*,?,-19%,?
